Measurements as given in PubChem BioAssay AID1159580 (chemical genetic matrix, 2015).
Hit rate of the full screen: of about 5,500 compounds, about 2,000 (36%) were called active. About 18% were inconclusive and are not listed. Rule as the data show it: active = normalized growth mostly below about 0.91 (no sharp cut-off); inconclusive = no clear call, values can overlap the other calls; inactive = mostly above about 0.92. This is one part of the list.

Assay: chemical genetic growth profiling, strain panel (AID 1159580);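 also: tested at 20 µM; growth read once vehicle control cultures reached saturation at 30 °C; 1 = growth at the plate median or of vehicle wells; lower values mean less growth of the strain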
Settings: growth OD

Measured: normalized growth

CC(C)CCCC(C)[C@H]1CCC2C3C(=O)C=C4C[C@@H](O)CC[C@]4(C)C3CC[C@@]21C (stereo partly drawn)
inactive: S. cerevisiae deletion strains, locus YJL187C, strain SWE1, hits give low values 1 | S. cerevisiae deletion strains, locus YJR043C, strain POL32, hits give low values 1.01 | S. cerevisiae deletion strains, locus YJR066W, strain TOR1, hits give low values 0.948 | S. cerevisiae deletion strains, locus YKL009W, strain mrt4, hits give low values 1.07 | S. cerevisiae deletion strains, locus YKL068W, hits give low values 1.01 | S. cerevisiae deletion strains, locus YKL085W, strain MDH1 (second series), hits give low values 1.03 | S. cerevisiae deletion strains, locus YKL085W, strain MDH1, hits give low values 1.03 | S. cerevisiae deletion strains, locus YKL160W, strain elf1, hits give low values 0.981 | S. cerevisiae deletion strains, locus YKR001C, strain vps1, hits give low values 1.05 | S. cerevisiae deletion strains, locus YKR026C, strain gcn3, hits give low values 0.996 | S. cerevisiae deletion strains, locus YKR091W, strain srl3, hits give low values 1 | S. cerevisiae deletion strains, locus YLL001W, strain dnm1, hits give low values 0.998 | S. cerevisiae deletion strains, locus YLL026W, hits give low values 1.01 | S. cerevisiae deletion strains, locus YLL041C, strain sdh2, hits give low values 0.991 | S. cerevisiae deletion strains, locus YLR027C, strain aat2, hits give low values 0.989 | S. cerevisiae deletion strains, locus YLR039C, strain RIC1, hits give low values 1.08 | S. cerevisiae deletion strains, locus YLR058C, strain SHM2, hits give low values 1.06 | S. cerevisiae deletion strains, locus YLR102C, strain apc9, hits give low values 1.03 | S. cerevisiae deletion strains, locus YLR113W, strain HOG1, hits give low values 0.975 | S. cerevisiae deletion strains, locus YLR221C, strain rsa3, hits give low values 0.981 | S. cerevisiae deletion strains, locus YLR258W, strain gsy2, hits give low values 1.02 | S. cerevisiae deletion strains, locus YLR262C, strain YPT6 (second series), hits give low values 0.972 | S. cerevisiae deletion strains, locus YLR262C, strain YPT6, hits give low values 1.09 | S. cerevisiae deletion strains, locus YLR268W, strain sec22, hits give low values 1.07 | S. cerevisiae deletion strains, locus YLR320W, strain mms22, hits give low values 1.03 | S. cerevisiae deletion strains, locus YLR330W, strain CHS5, hits give low values 1.02 | S. cerevisiae deletion strains, locus YLR342W, strain FKS1 (second series), hits give low values 1.07 | S. cerevisiae deletion strains, locus YLR342W, strain FKS1, hits give low values 1 | S. cerevisiae deletion strains, locus YLR357W, strain rsc2, hits give low values 1.06 | S. cerevisiae deletion strains, locus YLR370C, strain arc18, hits give low values 0.984 | S. cerevisiae deletion strains, locus YLR371W, strain rom2, hits give low values 1.03 | S. cerevisiae deletion strains, locus YLR384C, strain iki3, hits give low values 0.997 | S. cerevisiae deletion strains, locus YLR418C, strain cdc73, hits give low values 1.04 | S. cerevisiae deletion strains, locus YML016C, strain PPZ1, hits give low values 1.03 | S. cerevisiae deletion strains, locus YML032C, strain rad52, hits give low values 1.02 | S. cerevisiae deletion strains, locus YML120C, strain ndi1, hits give low values 0.965 | S. cerevisiae deletion strains, locus YML124C, strain tub3, hits give low values 1.02 | S. cerevisiae deletion strains, locus YMR058W, strain fet3, hits give low values 0.992 | S. cerevisiae deletion strains, locus YMR078C, strain ctf18, hits give low values 1.05 | S. cerevisiae deletion strains, locus YMR125W, strain sto1, hits give low values 1.01 | S. cerevisiae deletion strains, locus YMR129W, hits give low values 0.989 | S. cerevisiae deletion strains, locus YMR205C, strain PFK2, hits give low values 1.05 | S. cerevisiae deletion strains, locus YMR223W, strain ubp8, hits give low values 1.02 | S. cerevisiae deletion strains, locus YMR231W, strain pep5, hits give low values 1 | S. cerevisiae deletion strains, locus YMR307W, strain GAS1, hits give low values 1.11 | S. cerevisiae deletion strains, locus YNL067W, strain RPL9B, hits give low values 1.02 | S. cerevisiae deletion strains, locus YNL071W, strain lat1, hits give low values 0.993 | S. cerevisiae deletion strains, locus YNL183C, strain NPR1, hits give low values 0.937 | S. cerevisiae deletion strains, locus YNL209W, strain ssb2, hits give low values 1 | S. cerevisiae deletion strains, locus YNL233W, strain BNI4, hits give low values 1.02 | S. cerevisiae deletion strains, locus YNL248C, strain rpa49, hits give low values 0.934 | S. cerevisiae deletion strains, locus YNL250W, strain rad50, hits give low values 1.03 | S. cerevisiae deletion strains, locus YNL271C, strain bni1, hits give low values 1.05 | S. cerevisiae deletion strains, locus YNL298W, strain CLA4, hits give low values 1.04 | S. cerevisiae deletion strains, locus YNL307C, strain MCK1, hits give low values 1.05 | S. cerevisiae deletion strains, locus YNL322C, strain KRE1 (second series), hits give low values 0.98 | S. cerevisiae deletion strains, locus YNR049C, strain mso1, hits give low values 0.996 | S. cerevisiae deletion strains, locus YNR052C, strain pop2, hits give low values 1.03 | S. cerevisiae deletion strains, locus YOL012C, strain htz1 1.19 | S. cerevisiae deletion strains, locus YOL147C, strain pex11, hits give low values 1.01 | S. cerevisiae deletion strains, locus YOR001W, strain rrp6, hits give low values 0.994 | S. cerevisiae deletion strains, locus YOR061W, strain CKA2, hits give low values 1.05 | S. cerevisiae deletion strains, locus YOR069W, strain VPS5, hits give low values 1.02 | S. cerevisiae deletion strains, locus YOR070C, strain gyp1, hits give low values 0.999 | S. cerevisiae deletion strains, locus YOR080W, strain dia2, hits give low values 1.04 | S. cerevisiae deletion strains, locus YOR083W, strain WHI5, hits give low values 0.969 | S. cerevisiae deletion strains, locus YOR106W, strain vam3, hits give low values 0.978 | S. cerevisiae deletion strains, locus YOR136W, strain idh2, hits give low values 1.04 | S. cerevisiae deletion strains, locus YOR144C, strain elg1, hits give low values 1.02 | S. cerevisiae deletion strains, locus YOR184W, strain ser1, hits give low values 1.06 | S. cerevisiae deletion strains, locus YOR231W, strain MKK1, hits give low values 1 | S. cerevisiae deletion strains, locus YOR265W, strain rbl2, hits give low values 0.996 | S. cerevisiae deletion strains, locus YOR270C, strain vph1, hits give low values 0.907 | S. cerevisiae deletion strains, locus YOR290C, strain snf2, hits give low values 1.07 | S. cerevisiae deletion strains, locus YOR316C, strain cot1, hits give low values 1.04 | S. cerevisiae deletion strains, locus YPL051W, strain arl3, hits give low values 0.981 | S. cerevisiae deletion strains, locus YPL055C, strain LGE1, hits give low values 1.05 | S. cerevisiae deletion strains, locus YPL078C, strain atp4, hits give low values 0.935 | S. cerevisiae deletion strains, locus YPL106C, strain sse1, hits give low values 1.08 | S. cerevisiae deletion strains, locus YPL240C, strain hsp82, hits give low values 0.985 | S. cerevisiae deletion strains, locus YPL241C, strain CIN2, hits give low values 1.01 | S. cerevisiae deletion strains, locus YPL256C, strain CLN2, hits give low values 0.989 | S. cerevisiae deletion strains, locus YPR119W, strain clb2, hits give low values 1.03 | S. cerevisiae deletion strains, locus YPR141C, strain kar3, hits give low values 1.03 | S. cerevisiae deletion strains, locus YPR163C, strain tif3, hits give low values 1.03 | S. cerevisiae deletion strains, locus YPR167C, strain met16, hits give low values 1.04 | S. cerevisiae deletion strains, strain wtn01, hits give low values 1.03 | S. cerevisiae strains, strain wild type, hits give low values 1.02
